From PubChem BioAssay AID1159580 (chemical genetic matrix, 2015)
“And” between values parts separate entries of the source, which are not always exact repeats. Equal entries are not always repeated. Among all 5,500 compounds or so, about 2,000 (36%) were called active. Roughly 18% stayed inconclusive and do not appear here. Rule as the data show it: active = normalized growth mostly below about 0.91 (no sharp cut-off); inconclusive = no clear call, values can overlap the other calls; inactive = mostly above about 0.92. Some of the results follow.

Assay: chemical genetic growth profiling, strain panel (AID 1159580);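 also: tested at 20 µM; growth read once vehicle control cultures reached saturation at 30 °C; 1 = growth at the plate median or of vehicle wells; lower values mean less growth of the strain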
Conditions: S. cerevisiae deletion strains, growth OD

Measured: normalized growth

NC(=O)CC[C@@H](N)C(=O)O
inactive: locus YAL021C, strain ccr4, hits give low values 1.02 | locus YAL026C, strain drs2, hits give low values 1.05 | locus YAL030W, strain snc1, hits give low values 1.04 | locus YBL061C, strain skt5, hits give low values 1.03 | locus YBR009C, strain hhf1, hits give low values 1.03 | locus YBR021W, strain FUR4, hits give low values 1.04 | locus YBR023C, strain chs3, hits give low values 1.03 | locus YBR171W, strain sec66, hits give low values 1.05 | locus YBR229C, strain ROT2, hits give low values 1.01 | locus YBR231C, strain swc5, hits give low values 1.02 | locus YBR279W, strain paf1, hits give low values 1.02 | locus YCL011C, strain gbp2, hits give low values 1.02 | locus YCL016C, strain dcc1, hits give low values 1.02 | locus YCL029C, strain bik1, hits give low values 1.01 | locus YCL061C, strain MRC1, hits give low values 1.02 | locus YCL069W, strain vba3, hits give low values 1.02 | locus YCR088W, strain abp1, hits give low values 1.03 | locus YDL005C, strain med2, hits give low values 1.04 | locus YDL035C, strain GPR1, hits give low values 1.06 | locus YDL040C, strain nat1, hits give low values 1.02 | locus YDL074C, strain BRE1, hits give low values 1.09 | locus YDL101C, strain DUN1, hits give low values 1.02 | locus YDL185W, strain tfp1, hits give low values 1.01 | locus YDL192W, strain arf1, hits give low values 1.03 | locus YDR001C, strain nth1, hits give low values 1.02 | locus YDR069C, strain doa4, hits give low values 1.03 | locus YDR101C, strain arx1, hits give low values 1.01 | locus YDR137W, strain rgp1, hits give low values 1.06 | locus YDR159W, strain sac3, hits give low values 1.08 | locus YDR162C, strain NBP2, hits give low values 1.05 | locus YDR195W, strain ref2 1.01 | locus YDR297W, strain sur2, hits give low values 1.02 | locus YDR318W, strain mcm21, hits give low values 0.996 | locus YDR334W, strain swr1, hits give low values 1.03 | locus YDR335W, strain msn5, hits give low values 1.04 | locus YDR388W, hits give low values 0.993 | locus YDR392W, strain spt3, hits give low values 0.937 | locus YDR502C, strain sam2, hits give low values 1.02 | locus YEL003W, strain gim4, hits give low values 1.02 | locus YEL037C, strain rad23, hits give low values 1.03 | locus YEL061C, strain CIN8 (second series), hits give low values 1.02 | locus YEL061C, strain CIN8, hits give low values 1.02 | locus YER015W, strain faa2, hits give low values 1.03 | locus YER016W, strain bim1, hits give low values 1.02 | locus YER110C, hits give low values 0.996 | locus YER111C, strain swi4, hits give low values 1.02 | locus YER155C, strain BEM2 (second series), hits give low values 0.971 | locus YER155C, strain BEM2, hits give low values 1.01 | locus YER167W, strain BCK2, hits give low values 1.02 | locus YFR010W, strain ubp6, hits give low values 1.05 | locus YGL078C, strain dbp3, hits give low values 1.03 | locus YGL086W, strain mad1, hits give low values 1.02 | locus YGL167C, strain pmr1, hits give low values 1.04 | locus YGL173C, strain kem1, hits give low values 1.04 | locus YGL227W, strain vid30, hits give low values 1.02 | locus YGL240W, strain doc1, hits give low values 1.02 | locus YGL248W, strain PDE1, hits give low values 1.02 | locus YGL253W, strain hxk2, hits give low values 1.06 | locus YGR078C, strain PAC10, hits give low values 1.04 | locus YGR135W, strain pre9, hits give low values 1.02 | locus YGR252W, strain gcn5, hits give low values 1.14 | locus YHR013C, strain ard1, hits give low values 1.07 | locus YHR027C, strain rpn1, hits give low values 1.04 | locus YHR030C, strain SLT2, hits give low values 1.02 and 1.05 | locus YHR079C, strain IRE1 (second series), hits give low values 0.987 | locus YHR079C, strain IRE1, hits give low values 1.03 | locus YHR094C, strain hxt1, hits give low values 0.984 | locus YHR129C, strain ARP1, hits give low values 1.03 | locus YHR142W, strain chs7, hits give low values 1.05 | locus YHR200W, strain rpn10, hits give low values 1 | locus YIL066C, strain RNR3, hits give low values 1.05 | locus YIL073C, strain SPO22, hits give low values 1.13 | locus YIL125W, strain kgd1, hits give low values 1.02 | locus YIR030C, strain dcg1, hits give low values 0.998 | locus YJL092W, strain hpr5, hits give low values 1.03 | locus YJL095W, strain BCK1 (second series), hits give low values 1.02 | locus YJL095W, strain BCK1, hits give low values 1.05 and 1.04 | locus YJL115W, strain asf1, hits give low values 1.02 | locus YJL129C, strain trk1, hits give low values 1.07 | locus YJL134W, strain LCB3, hits give low values 1.01 | locus YJL154C, strain vps35, hits give low values 1.02 | locus YJL164C, strain tpk1, hits give low values 1.03 | locus YJL166W, strain qcr8, hits give low values 1.04 | locus YJL168C, strain set2, hits give low values 0.989 | locus YJL187C, strain SWE1 (second series), hits give low values 1.03 | locus YJL187C, strain SWE1, hits give low values 1.06 | locus YJR043C, strain POL32, hits give low values 1.04 | locus YJR066W, strain TOR1, hits give low values 1 | locus YKL009W, strain mrt4, hits give low values 1.08 | locus YKL068W, hits give low values 1.02 | locus YKL085W, strain MDH1 (second series), hits give low values 1.01 | locus YKL085W, strain MDH1, hits give low values 1.01 | locus YKL160W, strain elf1, hits give low values 1.02 | locus YKR001C, strain vps1, hits give low values 1.05 | locus YKR026C, strain gcn3, hits give low values 1.03 | locus YKR091W, strain srl3, hits give low values 1.03 | locus YLL001W, strain dnm1, hits give low values 1 | locus YLL026W, hits give low values 1.03 | locus YLL041C, strain sdh2, hits give low values 1.02 | locus YLR027C, strain aat2, hits give low values 1.02 | locus YLR039C, strain RIC1, hits give low values 1.11 | locus YLR058C, strain SHM2, hits give low values 1.02 | locus YLR102C, strain apc9, hits give low values 0.98 | locus YLR113W, strain HOG1, hits give low values 1.02 | locus YLR221C, strain rsa3, hits give low values 1.04 | locus YLR258W, strain gsy2, hits give low values 1.02 | locus YLR262C, strain YPT6 (second series), hits give low values 1.05 | locus YLR262C, strain YPT6, hits give low values 1.1 | locus YLR268W, strain sec22, hits give low values 1.05 | locus YLR320W, strain mms22, hits give low values 1.04 | locus YLR330W, strain CHS5, hits give low values 1.03 | locus YLR342W, strain FKS1 (second series), hits give low values 1.07 | locus YLR342W, strain FKS1, hits give low values 1.03 | locus YLR357W, strain rsc2, hits give low values 1.05 | locus YLR370C, strain arc18, hits give low values 1.03 | locus YLR371W, strain rom2, hits give low values 0.993 | locus YLR384C, strain iki3, hits give low values 1.02 | locus YLR418C, strain cdc73, hits give low values 1.07 | locus YML016C, strain PPZ1, hits give low values 1.01 | locus YML032C, strain rad52, hits give low values 1.02 | locus YML120C, strain ndi1, hits give low values 1.03 | locus YML124C, strain tub3, hits give low values 1.01 | locus YMR058W, strain fet3, hits give low values 1.04 | locus YMR078C, strain ctf18, hits give low values 0.988 | locus YMR125W, strain sto1, hits give low values 1.03 | locus YMR129W, hits give low values 1.02 | locus YMR205C, strain PFK2, hits give low values 1.04 | locus YMR223W, strain ubp8, hits give low values 1.02 | locus YMR231W, strain pep5, hits give low values 1.03 | locus YMR263W, strain SAP30, hits give low values 1.02 | locus YMR307W, strain GAS1, hits give low values 1.13 | locus YNL067W, strain RPL9B, hits give low values 1.03 | locus YNL071W, strain lat1, hits give low values 1.03 | locus YNL153C, strain GIM3, hits give low values 1.02 | locus YNL183C, strain NPR1, hits give low values 1.01 | locus YNL209W, strain ssb2, hits give low values 1.02 | locus YNL233W, strain BNI4, hits give low values 1.03 | locus YNL248C, strain rpa49, hits give low values 1.05 | locus YNL250W, strain rad50, hits give low values 1.03 | locus YNL271C, strain bni1, hits give low values 1.02 | locus YNL298W, strain CLA4, hits give low values 1.02 | locus YNL307C, strain MCK1, hits give low values 0.995 | locus YNL322C, strain KRE1 (second series), hits give low values 1.02 | locus YNL322C, strain KRE1, hits give low values 1.02 | locus YNR049C, strain mso1, hits give low values 1.04 | locus YNR052C, strain pop2, hits give low values 1.03 | locus YOL012C, strain htz1 1.02 | locus YOL147C, strain pex11, hits give low values 1 | locus YOR001W, strain rrp6, hits give low values 1.04 | locus YOR061W, strain CKA2, hits give low values 1.02 | locus YOR069W, strain VPS5, hits give low values 1.01 | locus YOR070C, strain gyp1, hits give low values 1.01 | locus YOR080W, strain dia2, hits give low values 1.03 | locus YOR083W, strain WHI5, hits give low values 1.01 | locus YOR106W, strain vam3, hits give low values 1.06 | locus YOR136W, strain idh2, hits give low values 1.02 | locus YOR144C, strain elg1, hits give low values 1 | locus YOR184W, strain ser1, hits give low values 1.05 | locus YOR231W, strain MKK1, hits give low values 1.03 | locus YOR265W, strain rbl2, hits give low values 1.02 | locus YOR270C, strain vph1, hits give low values 1.1 | locus YOR290C, strain snf2, hits give low values 1.03 | locus YOR316C, strain cot1, hits give low values 0.987 | locus YPL051W, strain arl3, hits give low values 1 | locus YPL078C, strain atp4, hits give low values 1.01 | locus YPL106C, strain sse1, hits give low values 1.01 | locus YPL240C, strain hsp82, hits give low values 1.02 | locus YPL241C, strain CIN2, hits give low values 1.01 | locus YPL256C, strain CLN2, hits give low values 1.05 | locus YPR119W, strain clb2, hits give low values 0.991 | locus YPR141C, strain kar3, hits give low values 1.01 | locus YPR163C, strain tif3, hits give low values 0.99 | locus YPR167C, strain met16, hits give low values 1 | strain wtn01, hits give low values 1.06
